Assay in all cases: NCI-60 one-dose screen, 48 h (100 = growth as untreated, 0 = no growth, -100 = all killed)
Settings in all cases: 10 µM

In experiment [1] the test system is SK-MEL-2 melanoma.
Experiment [2] has as its system EKVX NSCLC.
Experiment [3] concerns SN12C renal.
Experiment [4] has as its system UO-31 renal.
The test system of experiment [5] is TK-10 renal.
For experiment [6], the system named is ACHN renal.
Experiment [7] deals with CAKI-1 renal.
Experiment [8] concerns A498 renal.
For experiment [9], the system named is MOLT-4 leukemia.
Experiment [10] deals with SR leukemia.
In experiment [11] the test system is RPMI-8226 leukemia.
In experiment [12] the test system is OVCAR-8 ovarian.
The subject of experiment [13] is OVCAR-5 ovarian.
Experiment [14] concerns OVCAR-4 ovarian.
Experiment [15] relates to SK-OV-3 ovarian.
In experiment [16] the test system is IGROV1 ovarian.
For experiment [17], the system named is OVCAR-3 ovarian.
Experiment [18] relates to HS 578T breast.
For experiment [19], the system named is NCI/ADR-RES ovarian.

The values below come from PubChem BioAssay (NCI).

About 83,000 compounds went through this panel and 20% of them were active in at least one assay; those are over-represented in the sample as a whole.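 Treatment: one concentration, 48 hours, 96-well format. Scoring: percent growth, with anything below 10 considered active.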 Unmarked numbers belong to inactive results. Calls of active or inactive are those of the source.

As to `Cc1n[nH]c(C)c1N=Nc1cccc2c1C(=O)c1ccccc1C2=O`, the growth in experiment [1] is 105%; in experiment [2], 61.8%; in experiment [3], 91.6%; in [4], 66.4%; in experiment [5], 97.8%; in experiment [6] it was 80%. The growth was 73.6% in experiment [7]; 55.2% in [8]; 84.5% in experiment [9]; 91.4% in experiment [10]; 104% in experiment [11]; 91.3% in [12]. Further, the growth in [13] is 91.8%; in [14], 89.5%; in [15], 93.6%; in experiment [16], 84.1%; in experiment [17] it was 106%; in experiment [18] it was 96.7%. Besides, the growth in experiment [19] is 89.1%.

`COc1ccc(-c2cc(-c3ccc(Cl)cc3)nc(SCCCC(=O)NO)n2)cc1OC`: the growth in experiment [1] is 13.3%; in experiment [2], -13.8% (active); in experiment [3], 6.47% (active); in experiment [4], -53.2% (active); in experiment [5], 17.8%; in experiment [6], -19.7% (active). For the same molecule, the growth in experiment [7] is -5.05% (active); in experiment [8] it was -40.1% (active); in experiment [9], 9.38% (active); in experiment [10] it was 19.7%; in experiment [11] it was -6.19% (active); in [12] it was 13.5%. Besides, the growth in experiment [13] is 1.46% (active); in experiment [14] it was 19.1%; in experiment [15] it was 0.0102% (active); in experiment [16], -1.77% (active); in experiment [17], 6.86% (active); in experiment [18], 29.2%. For the same molecule, the growth in experiment [19] was -30.6% (active).

On to `CNC(=O)c1cc(Oc2ccc3c(c2)sc2nc(-c4ccc(N)cc4)cn23)ccn1`, for which the growth in [1] was 35.8%; in experiment [2] it was 40.9%; in experiment [3] it was 29.4%; in experiment [4], 43.8%; in experiment [5] it was 57.4%; in experiment [6], 29.1%. Further, the growth in experiment [7] was 43.9%; in [8] it was 26.7%; in experiment [9] it was 15%; in experiment [10] it was 28.3%; in experiment [11], 40.5%; in [12], 10.9%. Besides, the growth was 64.2% in experiment [13]; 59.7% in [14]; 21.2% in [15]; 31.6% in experiment [16]; 1.42% (active) in [17]; 54.9% in experiment [18]. Besides, in [19], the growth was 11.2%.

As for `O=C(CCCSc1nc(-c2ccccc2)cc(-c2ccc(Cl)cc2)n1)NO`, the growth was 16.4% in [1]; -10.5% (active) in experiment [2]; 6.93% (active) in [3]; -26.4% (active) in experiment [4]; 21.9% in experiment [5]; -0.78% (active) in [6]. For the same molecule, the growth in experiment [7] was 2.37% (active); in experiment [8], -15.3% (active); in experiment [9] it was 11.2%; in experiment [10], 26.3%; in [11], -6.47% (active); in experiment [12], 14.2%. The growth was 9.63% (active) in [13]; 22.3% in [14]; 11.7% in [15]; 22.3% in experiment [16]; 7.27% (active) in [17]; 50.9% in [18]. Besides, the growth in experiment [19] is -22% (active).

As for `COc1ccc(/C=C/C(=O)C(=O)/C=C/c2ccc(OC)c(OC)c2)cc1OC`, the growth in experiment [1] is 96.6%; in experiment [2], 62.6%; in experiment [3] it was 2.82% (active); in experiment [4], 0.571% (active); in [5], 68.6%; in experiment [6], -0.679% (active). Further, the growth in experiment [7] is 84.3%; in experiment [8], 72.9%; in experiment [9] it was 23.4%; in experiment [10] it was 4.78% (active); in [11], 3.5% (active); in experiment [12], 19.5%. Further, the growth in experiment [13] was 60.5%; in experiment [14] it was 61.9%; in experiment [15] it was 97.8%; in experiment [16], 10.1%; in [17], 3.9% (active); in experiment [18], 31.5%. In experiment [19], the growth is 71.7%.

As to `Cc1ccc(/C=C2/C(=O)N(C)c3ccc(S(=O)(=O)Nc4ccc(C(C)(C)C)cc4)cc32)s1`, the growth in experiment [1] is 94.3%; in experiment [2] it was 103%; in experiment [3], 78.9%; in [4], 73.4%; in experiment [5] it was 90.9%; in experiment [6], 56%. Also, the growth in experiment [7] is 45%; in [8], 90.8%; in [9] it was 73.3%; in experiment [10] it was 57.9%; in [11] it was 55.6%; in experiment [12], 41.3%. Besides, the growth is 73% in experiment [13]; 44.4% in [14]; 89.6% in experiment [15]; 70.8% in experiment [16]; 88.3% in [17]; 88.7% in experiment [18]. Moreover, the growth in experiment [19] is 55.8%.

Turning to `CC(=O)Nc1ccc(CC[C@H]2CCC/C=C/[C@@H]3C[C@H](O)C[C@H]3[C@H](O)/C=C/C(=O)O2)cc1`, the growth in experiment [1] was -28.6% (active); in [2], 8.89% (active); in experiment [3], 5.85% (active); in [4], 6.87% (active); in experiment [5] it was -45.5% (active); in experiment [6], 4.68% (active). The growth in experiment [7] was 16%; in [8] it was -32.9% (active); in experiment [9], -6.82% (active); in experiment [10] it was 3.92% (active); in [11], 3.69% (active); in [12] it was 0.483% (active). The growth was 23% in [13]; 18.4% in experiment [14]; 29.8% in [15]; 20.3% in [16]; 6.39% (active) in [17]; 18.7% in experiment [19].

With `CCn1c(SCCc2ccccc2)nnc1-c1nn(-c2ccc(Cl)cc2Cl)c(-c2ccc(Cl)cc2)c1C`, the growth is 53.8% in [1]; 52.6% in experiment [2]; 70.3% in [3]; 53.5% in experiment [4]; 75.3% in experiment [5]; 61% in experiment [6]. Besides, the growth in experiment [7] was 64.4%; in experiment [8], 96.6%; in [9], 41.6%; in experiment [10], 37.6%; in experiment [11], 54.1%; in [12], 84.5%. The growth is 81.7% in experiment [13]; 75.6% in [14]; 79.1% in experiment [15]; 94.1% in [16]; 69.1% in experiment [17]; 98% in experiment [18]. Moreover, the growth in [19] is 72.6%.

Take `COc1cc(C(=O)/C=C/c2c[nH]c3ccccc23)cc(OC)c1OC`: the growth in [1] is 19.5%; in experiment [2] it was 35.2%; in experiment [3], 25.2%; in experiment [4] it was 20.9%; in [5] it was 48%; in experiment [6], 18.7%. Further, the growth was 27.6% in experiment [7]; 10.2% in experiment [8]; 17.6% in [9]; 14.3% in experiment [10]; 10.3% in experiment [11]; 15.9% in [12]. The growth was 55.7% in experiment [13]; 49.4% in experiment [14]; 17.7% in experiment [15]; 27.7% in experiment [16]; -8.84% (active) in experiment [17]; 49.9% in experiment [18]. Also, the growth in experiment [19] is 9.93% (active).

Regarding `CCCc1cn(CC(=O)Nc2nc3ccccc3s2)nn1`, the growth is 105% in [1]; 101% in [2]; 98.5% in experiment [3]; 65.9% in experiment [4]; 103% in experiment [5]; 101% in [6]. Also, the growth was 87.6% in [7]; 129% in [8]; 110% in experiment [9]; 110% in experiment [10]; 112% in [11]; 100% in experiment [12]. The growth in experiment [13] is 98.6%; in experiment [14] it was 109%; in experiment [15] it was 110%; in experiment [16], 97.3%; in experiment [17], 107%; in experiment [18], 101%. In addition, the growth in experiment [19] was 107%.

Regarding `CC(C)(C)OC(=O)N1CCc2c(sc3ncnc(N/N=C/c4cccc5ccccc45)c23)C1`, the growth in experiment [1] was 49.4%; in experiment [2], 8.53% (active); in experiment [3] it was 32.8%; in experiment [4] it was -8.22% (active); in experiment [5] it was 36.9%; in [6] it was 6.63% (active). For the same molecule, the growth was 24.2% in experiment [7]; 4.77% (active) in [8]; 14.4% in [9]; 24.1% in [10]; 2.4% (active) in [11]; 27.6% in experiment [12]. The growth in experiment [13] is 31.8%; in [14], 33.4%; in [15], 37%; in [16], 26.9%; in [17] it was 46.4%; in experiment [18] it was 17.2%. In experiment [19], the growth is 8.76% (active).

Regarding `C(=N\Nc1ncnc2sc3c(c12)CCNC3)/c1cccc2ccccc12`, the growth was 109% in [1]; 92.7% in experiment [2]; 82.4% in experiment [3]; 74.4% in [4]; 104% in experiment [5]; 47.9% in experiment [6]. In addition, the growth in [7] was 92%; in experiment [8] it was 98%; in experiment [9], 48.1%; in [10], 22%; in [11] it was -30.1% (active); in [12], 58.2%. Further, the growth was 89.8% in [13]; 42.7% in [14]; 103% in experiment [15]; 89.9% in experiment [16]; 113% in [17]; 96.8% in experiment [18]. The growth in experiment [19] was 75.4%.

For the molecule `CCn1c(SCc2ccc(C)cc2)nnc1-c1nn(-c2ccc(Cl)cc2Cl)c(-c2ccc(Cl)cc2)c1C`, the growth is 4.93% (active) in experiment [1]; 10.4% in [2]; 1.66% (active) in experiment [3]; 9.59% (active) in experiment [4]; 18.1% in [5]; 2.32% (active) in [6]. The growth in experiment [7] was 40.5%; in [8], 18.9%; in experiment [9], 2.46% (active); in experiment [10], 6.14% (active); in [11], -3.78% (active); in [12], 12.9%. Besides, the growth is 26.8% in experiment [13]; 16.9% in experiment [14]; -7.12% (active) in [15]; 30.8% in experiment [16]; 15.8% in experiment [17]; 38.4% in experiment [18]. In experiment [19], the growth is 52.1%.

Take `O=C(O)c1cn(C2CC2)c2cc(N3CCN(C(=O)c4cc(-c5ccc(Cl)cc5)nc5ccccc45)CC3)c(F)cc2c1=O`: the growth is 101% in experiment [1]; 85.5% in [2]; 90.9% in experiment [3]; 35.8% in experiment [4]; 113% in [5]; 87.3% in experiment [6]. The growth in experiment [7] was 60.2%; in [8], 74.2%; in experiment [9], 82.1%; in [10], 47.4%; in [11], 81.8%; in [12], 89.9%. The growth in [13] is 98.2%; in [14], 98.6%; in experiment [15], 77.9%; in experiment [16] it was 51.4%; in experiment [17], 100%; in [18] it was 94%. In addition, in experiment [19], the growth is 98.9%.
